Assay results published in paper PMC4336329 (PLoS ONE, 2015).
Among all 310,000 compounds or so, about 14,000 (4.5%) showed an effect of 50% or more. Effects have a minus sign here. The entries come from a sample that favours strong results as a whole.

Each compound was assayed against human ether-à-go-go-related gene (hERG) potassium channel (human, UniProt Q12809) (assay: primary screen, population patch clamp on CHO cells stably expressing hERG; higher = less effect of the substance).
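Also: peak tail current of the secondary pulse compared with the same well before compound.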

Chain of human ether-à-go-go-related gene (hERG) potassium channel (Q12809 whole entry, looked up): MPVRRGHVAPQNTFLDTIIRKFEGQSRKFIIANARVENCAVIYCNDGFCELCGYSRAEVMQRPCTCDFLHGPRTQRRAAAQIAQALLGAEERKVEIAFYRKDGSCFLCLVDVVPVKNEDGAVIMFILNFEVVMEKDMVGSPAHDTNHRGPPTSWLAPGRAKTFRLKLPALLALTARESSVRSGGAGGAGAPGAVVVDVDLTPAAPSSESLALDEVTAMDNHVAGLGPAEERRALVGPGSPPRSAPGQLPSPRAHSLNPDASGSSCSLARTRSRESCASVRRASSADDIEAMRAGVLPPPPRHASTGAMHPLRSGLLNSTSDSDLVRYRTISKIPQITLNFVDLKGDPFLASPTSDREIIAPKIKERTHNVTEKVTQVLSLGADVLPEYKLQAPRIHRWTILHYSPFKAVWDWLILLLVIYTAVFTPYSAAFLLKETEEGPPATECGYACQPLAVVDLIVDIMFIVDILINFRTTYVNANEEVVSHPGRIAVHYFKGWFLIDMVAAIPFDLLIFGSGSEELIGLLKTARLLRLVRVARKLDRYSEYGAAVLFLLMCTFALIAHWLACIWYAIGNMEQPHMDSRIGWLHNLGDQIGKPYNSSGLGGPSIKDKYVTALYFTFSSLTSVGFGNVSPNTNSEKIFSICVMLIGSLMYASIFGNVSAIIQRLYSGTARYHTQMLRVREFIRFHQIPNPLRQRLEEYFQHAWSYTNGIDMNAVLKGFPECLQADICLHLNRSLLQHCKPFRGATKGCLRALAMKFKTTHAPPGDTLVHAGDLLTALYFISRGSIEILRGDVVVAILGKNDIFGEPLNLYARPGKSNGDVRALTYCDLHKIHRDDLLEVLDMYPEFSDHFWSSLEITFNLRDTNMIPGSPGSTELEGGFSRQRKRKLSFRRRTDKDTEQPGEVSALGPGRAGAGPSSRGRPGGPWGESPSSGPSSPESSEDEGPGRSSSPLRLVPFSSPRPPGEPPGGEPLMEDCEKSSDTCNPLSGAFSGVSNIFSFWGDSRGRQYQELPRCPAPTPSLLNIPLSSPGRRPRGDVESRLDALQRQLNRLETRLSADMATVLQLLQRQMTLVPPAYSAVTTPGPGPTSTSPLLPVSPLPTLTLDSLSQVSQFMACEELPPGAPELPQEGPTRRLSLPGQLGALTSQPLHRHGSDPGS

Compared with `CC12CCC3C(CC=C4CC(O)CCC43C)C1C/C(=C\c1cccc(F)c1)C2=O` (stereo not shown), `Cc1ccsc1-c1nc(CN2CCCC2c2ccc(F)cc2)c(C)o1` (stereo not shown) is higher in “hERG current change (%, negative = inhibition) at 10uM” value: 7.89% for the first, 24.9% for the second.

First: COc1ccc(CNC(=O)Cc2nn(C)c(=O)c3ccccc23)cc1
Second: COc1ccc(CCC(=O)Nc2cccc(Cl)c2)cc1
The “hERG current change (%, negative = inhibition) at 10uM” value of the first is lower: -14.2% for the first, -1.25% for the second.

Going from `CCN1CCN(S(=O)(=O)c2cc(C(=O)O)ccc2Cl)CC1.Cl` to `CC(OC(=O)c1ccc(F)c(S(=O)(=O)N2CCOCC2)c1)C(=O)NCC1CCCCC1` (stereo not shown), the “hERG current change (%, negative = inhibition) at 10uM” value rises from -3.34% to 1.84%.

First: Cc1ccc(S(=O)(=O)N2CCC(C(=O)NNC(=O)c3ccccc3)CC2)cc1
Second: CCOC(=O)N1CCC(NC(=O)c2cc(C(=O)Nc3ccc(S(=O)(=O)N4CCCCC4)cc3)ccc2CO)CC1
The “hERG current change (%, negative = inhibition) at 10uM” value of the first is lower: 18.9% for the first, 34.2% for the second.

First: CCOc1ccc(NC(=S)N2CCC(C(O)(c3ccccc3)c3ccccc3)CC2)cc1
Second: COc1ccc(-c2csc(NC(=O)c3ccc(C(C)(C)C)cc3)c2C(=O)O)cc1
The “hERG current change (%, negative = inhibition) at 10uM” value of the first is lower: -13% for the first, 24.9% for the second.

First: C=CCOCCN(CC)CC
Second: COCCN(Cc1nc(-c2ccc(-c3ccccc3)cc2)oc1C)C(C)C
The “hERG current change (%, negative = inhibition) at 10uM” value of the first is higher: -21.3% for the first, -71.4% for the second.

Compared with `Cc1ccc(NC(=O)CSc2nnc(CNC(=O)c3c(F)cccc3Cl)o2)cc1`, `CC(=O)c1ccc(NC(=O)Nc2ccncc2)cc1` is higher in “hERG current change (%, negative = inhibition) at 10uM” value: 3.28% for the first, 15.3% for the second.

Compared with `COc1cc(/C=C2\C(=O)N(CCC#N)N=C2C)ccc1OCC(=O)Nc1ccccc1`, `CCOC(=O)c1cnc2c(OC)cccc2c1Oc1ccccc1` is higher in “hERG current change (%, negative = inhibition) at 10uM” value: -7.3% for the first, 3.3% for the second.

First: Cc1ccc(-c2nc(CS(=O)CC(=O)NC3CC3)c(C)o2)cc1 (stereo not shown)
Second: Cc1ccc(-c2nc(CN(C)C(C3CC3)C3CC3)c(C)o2)cc1
The “hERG current change (%, negative = inhibition) at 10uM” value of the first is higher: 6.39% for the first, -56.6% for the second.

Going from `Cc1oc(-c2cccc(Cl)c2)nc1CN(C)C1CCOC1` (stereo not shown) to `CSc1ccc(-c2nc(CN(C)C3CCOC3)c(C)o2)cc1` (stereo not shown), the “hERG current change (%, negative = inhibition) at 10uM” value falls from 0.385% to -31.4%.

First: Cc1ccsc1-c1nc(CN2C[C@@H](C)O[C@@H](C)C2)c(C)o1
Second: Cc1ccsc1-c1nc(CN2CCN(C)C(=O)[C@@H]2C)c(C)o1
The “hERG current change (%, negative = inhibition) at 10uM” value of the first is higher: 17.5% for the first, -52.5% for the second.

Compared with `Cc1oc(-c2ccc3ccccc3c2)nc1CN(C)C(C)c1ccncn1` (stereo not shown), `Cc1oc(-c2ccc(-c3ccccc3)cc2)nc1CN(CCO)C(C)C` is higher in “hERG current change (%, negative = inhibition) at 10uM” value: -49.8% for the first, -44.1% for the second.

Compared with `Cc1ccsc1-c1nc(CN(C)C(C2CC2)C2CC2)c(C)o1`, `COc1cccc(C2CCCN2Cc2nc(-c3sccc3C)oc2C)c1` (stereo not shown) is higher in “hERG current change (%, negative = inhibition) at 10uM” value: -76% for the first, 20.6% for the second.

Going from `Cc1oc(-c2cc(F)ccc2F)nc1CN1CCN(C)C(=O)[C@@H]1C` to `Cc1oc(-c2ccccc2)nc1CC(=O)O`, the “hERG current change (%, negative = inhibition) at 10uM” value rises from 8.32% to 8.97%.

Going from `Cc1oc(-c2ccc(-c3ccccc3)cc2)nc1CN(C)C1CCOC1` (stereo not shown) to `O=[N+]([O-])c1cccc(-c2c(-c3ccccc3)ncc3cc(F)ccc23)c1`, the “hERG current change (%, negative = inhibition) at 10uM” value rises from -55.8% to 0.428%.

Going from `Nc1cccnc1S(=O)(=O)c1ccccc1` to `Nc1ccccc1-c1nnc(SCc2ccccc2Cl)[nH]c1=O`, the “hERG current change (%, negative = inhibition) at 10uM” value falls from 13.8% to -0.313%.

Going from `O=C(c1ccco1)N1CCN(C2=NS(=O)(=O)c3ccccc32)CC1` to `Cc1nc2ncnn2c(C)c1CCC(=O)N1CCN(Cc2ccccc2)CC1`, the “hERG current change (%, negative = inhibition) at 10uM” value falls from -3.13% to -7.67%.

Going from `O=C(CN1C(=O)NC2(CCOc3ccccc32)C1=O)c1ccc(Cl)cc1` (stereo not shown) to `O=C(Nc1cccc(-c2ccc(N3CCOCC3)nn2)c1)c1ccc(Cl)cc1`, the “hERG current change (%, negative = inhibition) at 10uM” value rises from -43.5% to -3.12%.

Going from `CC(NC(=S)NCCc1ccccc1)C(c1cccs1)N1CCN(C)CC1` (stereo not shown) to `O=C(O)[C@H](Cc1ccccc1)NC(=O)N1CCOCC1`, the “hERG current change (%, negative = inhibition) at 10uM” value rises from -35.7% to -7.49%.

Compared with `O=C(CCCc1c[nH]c2ccccc12)N[C@@H](Cc1c[nH]c2ccccc12)C(=O)O`, `CCOC(=O)c1cnc2ccccc2c1Nc1ccc2c(c1)OCCO2` is lower in “hERG current change (%, negative = inhibition) at 10uM” value: 18.9% for the first, -12.3% for the second.

Going from `CCOC(=O)Cn1nc(C)cc1NC(=O)c1cccnc1` to `CCOC(=O)c1ccc(NCc2cccnc2)cc1`, the “hERG current change (%, negative = inhibition) at 10uM” value falls from 10% to 0.518%.

Going from `O=C(CCCc1nc(-c2ccc(Cl)cc2)no1)NC1CCCC1` to `Cc1nc2ncnn2c(C)c1CCC(=O)N1CCc2ccccc2C1`, the “hERG current change (%, negative = inhibition) at 10uM” value falls from -1.19% to -63.4%.

Compared with `CCOC(=O)c1cnc2c(OC)cccc2c1Nc1ccc2c(c1)OCCO2`, `CCOC(=O)c1cnc2ccc(OC)cc2c1Nc1ccc2c(c1)OCCO2` is higher in “hERG current change (%, negative = inhibition) at 10uM” value: -56.3% for the first, 1.43% for the second.

Going from `CCOC(=O)c1cnc2c(OC)cccc2c1NCc1cccnc1` to `CCOC(=O)c1cnc2c(C(=O)OC)cccc2c1NCc1cccnc1`, the “hERG current change (%, negative = inhibition) at 10uM” value rises from -72.2% to -70.5%.

First: CCOC(=O)c1cnc2c(OC)cccc2c1N1CC(C)CC(C)C1 (stereo not shown)
Second: CCOC(=O)c1cnc2c(Cl)cccc2c1NCCN(C)C.Cl
The “hERG current change (%, negative = inhibition) at 10uM” value of the first is higher: -17.1% for the first, -25.6% for the second.

Going from `CC(=O)c1cccc(NC(=O)C(C)OC(=O)CN2C(=O)NC(C)(C)C2=O)c1` (stereo not shown) to `COC(=O)C1=C(c2cc3ccccc3s2)C[C@@H]2CC[C@H]1N2C(=O)NCCNC(C)=O`, the “hERG current change (%, negative = inhibition) at 10uM” value falls from 23.8% to 2.06%.

Compared with `O=C(O)Cn1ccnc1`, `Cc1nc2nc(C)c(CCC(=O)O)c(C)n2n1` is higher in “hERG current change (%, negative = inhibition) at 10uM” value: 4.81% for the first, 8.07% for the second.

First: COC(=O)C(c1ccccc1)N1CCCCCC1.Cl (stereo not shown)
Second: Cc1nc2ncnn2c(C)c1CCC(=O)N1CCCCC1
The “hERG current change (%, negative = inhibition) at 10uM” value of the first is higher: 10.8% for the first, -2.79% for the second.

Compared with `Cc1nc2ncnn2c(C)c1CCC(=O)N1CCN(c2ccccn2)CC1`, `Cc1nc2ncnn2c(C)c1CCC(=O)N1CCOCC1` is higher in “hERG current change (%, negative = inhibition) at 10uM” value: -33.3% for the first, 1.89% for the second.

First: CCOC(=O)N1CCN(C(=O)CCc2c(C)nc3nc(C)nn3c2C)CC1
Second: Cc1nc2nc(C)c(CCC(=O)N3CCc4ccccc43)c(C)n2n1
The “hERG current change (%, negative = inhibition) at 10uM” value of the first is higher: -22% for the first, -63.5% for the second.

For `Cc1nc2ncnn2c(C)c1CCC(=O)N1CCc2ccccc21`, the “hERG current change (%, negative = inhibition) at 10uM” value was -80.6%.
